Out of some 16,000 compounds screened, about 5,800 (36%) were called active. Not shown: some 23% with an inconclusive outcome. The list shows a part of the results. Unmarked numbers belong to inactive results. The call rests on the fitted dose curve; in most records, active means well fitted curve in the direction sought with a large enough effect; inconclusive means small, poorly fitted or top-dose-only effect, or effect the other way; inactive means no such curve, though single readings can be large or run the other way.
Each compound was assayed against Cytochrome P450 2C19 (Homo sapiens) (UniProt P33261) (assay: Cytochrome panel assay with activity outcomes). Details: recombinant CYP, pro-luciferin dealkylation, luminescence, p450-cyp2c19; series mostly up to 57.1 µM; activity, negative = inhibition: at the top concentration.
On the % scale 0 is the no-effect control and ±100 the full control effect.

Chain of Cytochrome P450 2C19 (Homo sapiens) (P33261 whole entry, looked up): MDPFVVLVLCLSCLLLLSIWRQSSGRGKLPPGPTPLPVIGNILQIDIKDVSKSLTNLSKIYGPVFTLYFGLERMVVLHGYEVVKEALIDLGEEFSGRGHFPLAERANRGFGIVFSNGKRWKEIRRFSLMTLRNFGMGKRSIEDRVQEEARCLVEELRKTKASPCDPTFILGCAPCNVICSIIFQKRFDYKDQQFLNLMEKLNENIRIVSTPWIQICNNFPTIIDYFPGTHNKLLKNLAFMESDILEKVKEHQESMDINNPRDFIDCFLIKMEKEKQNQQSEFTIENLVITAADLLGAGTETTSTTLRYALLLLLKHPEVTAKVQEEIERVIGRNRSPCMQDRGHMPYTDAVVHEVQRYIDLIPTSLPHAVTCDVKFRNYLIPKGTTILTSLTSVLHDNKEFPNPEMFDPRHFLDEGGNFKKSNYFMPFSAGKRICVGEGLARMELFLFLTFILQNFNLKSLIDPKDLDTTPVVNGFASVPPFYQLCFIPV

SMILES	AC50	activity, negative = inhibition
CNc1ncncc1-c1ccccc1C	–	-36.9%
CCOc1ccc(-n2ccnc2SCC(=O)Nc2nnc(CC)s2)cc1	8910 nM (active)	–
CN(C)S(=O)(=O)Nc1ccccn1	–	-1.75% [at 11.4 µM]
O=C(c1ccco1)N1CCC2(CC1)CN(c1ccccn1)C2	–	-14.5%
COC(=O)C/C=C\[C@@H](C)[C@@H](/C=N\OC[C@@H]1O[C@H](c2ccccc2)C=C[C@@H]1Oc1ccc(OC)cc1)NS(=O)(=O)c1ccc(C)cc1	398 nM (active)	–
CN(C)C(=O)c1ccc(-c2nc(NCc3cccnc3)c3ccccc3n2)cc1	–	-11.9%
COC(=O)[C@]1(C)CCC(c2ccc(C)cc2)=C(CC(=O)O)C1	–	11.9% [at 11.4 µM]
CC1CCN(c2cc(N3CCC(C)CC3)c([N+](=O)[O-])cc2/C=C(\C#N)c2nn(-c3ccccc3)c(N)c2C#N)CC1	447 nM (active)	–
O=C(CSCc1ccc(Cl)cc1)Nc1nccs1	2510 nM (active)	–
Nc1nc(-c2cc(-c3cccc4ccccc34)nc(N)n2)cc(-c2cccc3ccccc23)n1	–	11.9% [at 11.4 µM]
N#C/C(=C\c1cc([N+](=O)[O-])c(N2CCCCC2)cc1N1CCCCC1)c1nn(-c2ccccc2)c(N)c1C#N	282 nM (active)	–
CC(=O)C1=C(NC(=O)c2ccc(F)cc2)CC2C1C2(C)C (stereo not drawn)	3160 nM (active)	–
C[C@@]12C(=O)OC(=O)[C@]1(C)[C@H]1CC[C@@H]2O1	–	20.3% [at 25.6 µM]
O=S(=O)(O)c1ccc(N=Nc2ccc3c(S(=O)(=O)O)cccc3c2O)c2ccccc12	–	-37.1% [at 11.4 µM]
CN(C)c1ncc2nc(-c3ccc(Cl)cc3)c(=O)n(C)c2n1	–	-8.52%
COC(=O)c1ccccc1OCC(=O)N1CCN(c2ccc(OC)cc2)CC1	14100 nM (active)	–
Cc1noc(C)c1-c1cc(NCc2ccccc2)ncn1	–	-41.3%
CCCc1nc2ccccc2c(C(=O)OCC(=O)Nc2cccc(S(=O)(=O)N3CCOCC3)c2)c1CC	3550 nM (active)	–
Cn1c(=O)c2c(ncn2CC(COCc2ccccc2Cl)OCc2ccccc2Cl)n(C)c1=O (stereo not drawn)	8910 nM (active)	–
CC(C)=NOCc1ccc(-c2cc(-c3ccccc3)no2)cc1	–	-13.3% [at 11.4 µM]
CO[C@H]1COC(=O)C/C=C\[C@H](C)COC(=O)[C@@H](C)NC(=O)C/C=C\[C@@H]1C	–	-31.5% [at 11.4 µM]
FC(F)(F)c1cc(CN2CCCC3(CCNCC3)C2)cc(C(F)(F)F)c1	–	24.6%
CCCNC(=O)OC[C@H]1O[C@@H](CCO/N=C\[C@@H](NS(=O)(=O)c2ccc(C)cc2)[C@H](C)/C=C\CC(=O)OC)C=C[C@@H]1Oc1ccc(OC)cc1	3160 nM (active)	–
COc1ccc(NC(=O)N2CCC3(CC2)CCN(C(=O)c2ccco2)CC3)cc1	–	-11%

SMILES	AC50	activity, negative = inhibition
COc1ccc(Nc2ncc(C(=O)N3CCN(Cc4ccccc4)CC3)c3ccccc23)cc1	2000 nM (active)	–
CNC(=O)c1c(I)c(C(=O)NCC(=O)Nc2c(I)c(C(=O)O)c(I)c(C(=O)NCCO)c2I)c(I)c(N(C)C(C)=O)c1I	–	-35.8% [at 25.6 µM]
Cc1ccc(-n2c3c(c(=O)[nH]c2=O)C(NS(=O)(=O)c2ccc(C)cc2)(C(F)(F)F)C(=O)N3)cc1 (stereo not drawn)	–	-17.4%
Cc1cccc(C)c1OC1(c2ccccc2)OC(=O)c2ccccc21 (stereo not drawn)	251 nM (active)	–
Cc1noc(C)c1-c1nc(N2CCOCC2)c2ccccc2n1	–	-15.4%
CC(C)=CCC/C(C)=C/CO/N=C1/[C@H]2O[C@@H]2[C@@H](O)[C@H]2[C@H]1CCn1c(=O)n(Cc3cc4c(cc3Cl)OCO4)c(=O)n12	–	9.01% [at 11.4 µM]
COC(=O)c1nc(NC(=O)c2ccccc2)n[nH]1	–	-17.1%
CN(Cc1cccc2ccccc12)Cc1cccc2ccccc12	1580 nM (active)	–
COc1ccc(-c2nnc(SCc3cccc(C)c3)n2N)cc1	2510 nM (active)	–
O=S1(=O)CCN(c2ccccc2CC(c2c[nH]c3ccccc23)c2c[nH]c3ccccc23)CC1	3160 nM (active)	–
O=C(CSc1nnc(CNc2ccccc2)o1)N1CCCc2ccccc21	4470 nM (active)	–
CCCCOc1ccc(C(=O)N/C(=C\c2ccc(OC)cc2)C(=O)OCc2ccco2)cc1	3980 nM (active)	–
O=C(COC(=O)c1cccc(S(=O)(=O)N2CCOCC2)c1)Nc1nc(-c2ccccc2Cl)cs1	3980 nM (active)	–
O=S(=O)(NCCCCCCc1ccccc1)c1cccc2c(Cl)cccc12	1000 nM (active)	–
O=[N+]([O-])c1cccc(-c2nc(-c3ccncc3)no2)c1	891 nM (active)	–
COc1ccccc1CNc1cc(-c2ccccc2OC)ncn1	1580 nM (active)	–
NCCCCCCNS(=O)(=O)c1cccc2ccccc12	1000 nM (active)	–
CC1Cc2ccccc2N1C(=O)CN1C(=O)COc2ccccc21 (stereo not drawn)	3160 nM (active)	–
CCOC(=O)c1cnc(SCCc2ccccc2)nc1N	7940 nM (active)	–
CC(=O)NC(NC(C)=O)c1ccc(Br)cc1	–	-22.4%
CCOc1ccccc1C1C(C#N)=C(N)Oc2n[nH]c(CC)c21 (stereo not drawn)	6310 nM (active)	–
O=C(CSc1nc2ccccc2s1)NNC(=S)Nc1ccc(Br)cc1	2820 nM (active)	–
Cc1ccc(S(=O)(=O)N[C@H]2COC(=O)[C@H](C)COC(=O)[C@H](C)NC(=O)C/C=C\[C@H]2C)cc1	–	16.6% [at 11.4 µM]
O=C1C2C3C=CC(C3)C2C(=O)N1/N=C/c1cn(Cc2ccc(F)cc2)c2ccccc12 (stereo not drawn)	11200 nM (active)	–
